Screening data as filed in PubChem.
ALDH1A1 inh: qHTS Assay for Inhibitors of Aldehyde Dehydrogenase 1 (ALDH1A1) | Purified ALDH1A1, NADH fluorescence, propionaldehyde substrate | Potency, µM (series often up to 75.3 µM), usual class: inhibitors | 7.3% of 220,000 active | AID 1030, 2008; active = well fitted inhibition curve with a large enough effect, not every such curve was filed as active; inconclusive = small, poorly fitted or top-dose-only effect, or another doubt; inactive = no such curve, though single readings can be large or run the other way
G9a block: qHTS Assay for Inhibitors of Histone Lysine Methyltransferase G9a; G9a H3K9 monomethylation, AlphaScreen, 2 h; Potency, µM (highest dose often 102 µM), hits mostly inhibitors; 8.8% of 350,000 active; note: nearly all actives have a fitted effect of over 75% in size
Target sequence (Q96KQ7 913-1193 limits assumed): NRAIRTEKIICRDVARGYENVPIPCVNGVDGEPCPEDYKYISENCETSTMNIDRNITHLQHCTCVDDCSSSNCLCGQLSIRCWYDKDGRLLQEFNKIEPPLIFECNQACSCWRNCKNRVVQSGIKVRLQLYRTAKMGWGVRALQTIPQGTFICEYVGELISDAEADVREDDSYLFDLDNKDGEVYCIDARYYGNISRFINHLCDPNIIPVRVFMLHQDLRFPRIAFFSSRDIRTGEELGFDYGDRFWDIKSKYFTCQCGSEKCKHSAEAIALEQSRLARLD
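Readings reflect AlphaScreen signal from monomethyl-H3K9 antibody detection. HMT at 20 nM; substrate b-H3K9 500 nM; cofactor SAM 20 uM; 2 h RT reaction; compounds tested as titrations in qHTS with 15 min preincubation.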
Sfp inh: qHTS Assay for Inhibitors of Bacillus subtilis Sfp phosphopantetheinyl transferase (PPTase); 4'-phosphopantetheinyl transferase ffp (Bacillus subtilis), Q9F4F7; Biochemical Sfp PPTase activity, qHTS; Potency, µM, actives largely listed as inhibitors; 3.5% of 310,000 active; AID 1490, 2009;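 note: the enzyme is Sfp with the accession as filed and its product quenches rhodamine fluorescence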
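Buffer: 50 mM Hepes-Na pH 7.6, 10 mM MgCl2, 0.01% Nonidet P-40, 0.01% BSA. Enzyme 15 nM, pre-exposed to compound 15 min; substrates then added and fluorescence change tracked over 30 min.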
JMJD2E inh: qHTS Assay for Inhibitors of Human Jumonji Domain Containing 2E (JMJD2E); JMJD2E catalytic domain, FDH-coupled NADH fluorescence (FDH is formaldehyde dehydrogenase); Lysine-specific demethylase 4E (Homo sapiens), B2RXH2; Potency, µM (highest dose often 57.1 µM), most hits filed as inhibitors; 1.6% of 230,000 active; AID 2147, 2009; active = well fitted inhibition curve with a large enough effect, not every such curve was filed as active; inconclusive = small, poorly fitted or top-dose-only effect, or another doubt; inactive = no such curve, though single readings can be large or run the other way; note: nearly all actives have a fitted effect of over 50% in size
Target sequence (B2RXH2 1-337 limits assumed): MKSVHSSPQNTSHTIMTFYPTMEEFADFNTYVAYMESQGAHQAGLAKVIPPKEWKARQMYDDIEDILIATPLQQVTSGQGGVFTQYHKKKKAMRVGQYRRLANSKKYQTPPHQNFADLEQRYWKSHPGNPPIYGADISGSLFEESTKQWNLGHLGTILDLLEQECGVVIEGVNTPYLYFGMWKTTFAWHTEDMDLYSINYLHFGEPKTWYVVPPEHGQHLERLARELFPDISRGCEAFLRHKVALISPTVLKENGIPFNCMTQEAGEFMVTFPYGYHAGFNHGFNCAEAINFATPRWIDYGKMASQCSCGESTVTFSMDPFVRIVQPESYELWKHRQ
miR-21 act: qHTS Assay for Modulators of miRNAs and/orActivators of miR-21. 340,000 tested, under 10 active. HeLa miR-21 FLuc reporter, luciferase, 48 h. Potency, µM (doses to about 38.3 µM), actives largely listed as activators;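 note: miR-21 action dims this reporter so a rising signal means less miR-21 action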
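Luminescence from a firefly luciferase reporter carrying a miR-21 binding site downstream, stably expressed under a CMV promoter in HeLa cells that make miR-21 endogenously, reports miRNA modulation after 48 h compound exposure up to approximately 40uM final.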
LMNA splice mod: qHTS Assay for Modulators of Lamin A Splicing; HeLa LMNA splicing GFP/RFP minigene ratio, 48 h; Potency, µM (highest dose often 46.1 µM), actives largely listed as inhibitors; 0.01% of 200,000 active; active = well fitted inhibition curve with a large enough effect in the signal ratio, with a control signal flat, not every such curve was filed as active; inconclusive = small, poorly fitted or top-dose-only effect, or effect the other way, or a change in a side signal; the % refers to the signal ratio
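Read-out is the ratio of GFP to DsRed2 object intensity, acquired by 488 nm laser-scanning cytometry on HeLa lamin A-EGFP minigene reporter cells. Compound incubation 48 hrs at 37 °C in Opti-MEM with 2% FBS; DMSO 0.5% final.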
Hits are given with their value; – = inactive; ? = inconclusive; · = no result shown; ! = repeats disagree; [ ] = remark or other dose. This is a sample that favours compounds with a hit; in the whole collection about 13% have one here. Unless noted, calls come from the whole dose curve; as a rule, active = well fitted curve in the direction sought with a large enough effect; inconclusive = small, poorly fitted or top-dose-only effect, or another doubt; inactive = no such curve, though single readings can be large; an effect the other way counts as inactive or inconclusive.

SMILES	ALDH1A1 inh	G9a block	Sfp inh	JMJD2E inh	miR-21 act	LMNA splice mod
CN(CCc1ccc(Cl)c(Cl)c1)[C@H]1CCCC[C@H]1N1CCCC1	25µM	·	?	–	·	·
Nc1nc(O)c(-c2ccccc2)o1	·	–[12.7 µM]	–	·	·	·
C=CC=O	0.022µM	·	·	·	·	·
CC1=CC(=O)C2=C(C)C[C@@H](O)[C@@H]3[C@@H](OC(=O)[C@H]3C)[C@H]12	–	–[21.5 µM]	–	–	·	?
CCCCn1c(O)c(/C=N/N2CCOCC2)c(=O)[nH]c1=S	·	45µM	–	–	–	·
C=CCN1CC[C@]23c4c5ccc(O)c4O[C@@H]2C(=O)CC[C@]3(O)[C@H]1C5	–	–[21.5 µM]	–	?	·	–
O=c1[nH]c(O)c(N=Nc2cc([N+](=O)[O-])ccc2O)c(=O)[nH]1	20µM	45µM	–	–	–	–
CN1CC[C@@]2(c3cccc(O)c3)Cc3nc4ccccc4cc3C[C@H]2C1	–	·	79µM	–	·	·
C=CC[N+]1(C)CCC23c4c5ccc(O)c4O[C@H]2C(=O)CC[C@@]3(O)C1C5 (stereo partly specified)	–	–	56.2µM	·	·	·
CC1(C)CC(=O)C(C=NCCN2CCN(C(=O)Cc3ccc(F)cc3)CC2)=C(O)C1	18µM	35µM	–	–	–	–
Cc1ccc(CNc2cc(C)nc3nc(-c4ccc(C)cc4)nn23)cc1	·	–	·	·	–	?
O=c1c(F)cn(C2CCCO2)c(=O)n1Cc1c(F)cccc1Cl (stereo unspecified)	?	–	–	–	–	–
O=C1CC(c2ccccc2)CC(O)=C1C=NCCN1CCN(C(=O)Cc2ccccc2)CC1 (stereo unspecified)	–	79µM	–	–	–	–
CN(N=O)c1cc(O)ccc1O	20µM	0.597µM	·	–	·	?
Cc1cc(N2CCCC2)ccc1C=C(C#N)C#N	–	–	–	–	–	?
Cc1nn(-c2ccccc2)c(Cl)c1C1C(C#N)=C(N)Oc2c1c(=O)oc1ccccc21 (stereo unspecified)	–	–	–	?	–	–
CC(=O)OC[C@H](N)C(=O)c1ccccc1	?	?	–	·	·	·
CCCCN1C(=O)/C(=C/c2ccc(N3CCCCCC3)cc2)C(=O)NC1=S	0.2µM	18µM	–	–	–	–
C[N+]1(C)C2CC[C@H]1CC(OC(=O)C(CO)c1ccccc1)C2 (stereo partly specified)	·	–	·	·	·	·
CC1N(P(=O)(c2ccccc2)c2ccccc2)CC(O)(c2ccccc2)CC12CC2 (stereo unspecified)	–	·	–	–	·	·
COc1cccc(/C=N/NC(=O)c2c(C)nc3ccc(Br)cn23)c1	?	–	–	–	–	–
C[C@H](N)CN1CCc2ccc(Br)cc21	–	45µM	·	–	·	?
O=Cc1cn(Cc2ccc(Br)cc2)c2ccccc12	·	–[2.33 µM]	–	·	–	·
CCC(C(=O)O)C1CCC(C)C(C(C)C(O)C(C)C(=O)C(CC)C2OC3(C=CC(O)[C@@]4(CC[C@](C)(C5CC[C@@](O)(CC)C(C)O5)O4)O3)C(C)CC2C)O1 (stereo partly specified)	–	–[2.33 µM]	–	–	·	?
CC(C)n1c(/C=C\[C@@H](O)C[C@@H](O)CC(=O)O)c(-c2ccc(F)cc2)c2ccccc21	?	–[21.5 µM]	–	?	·	?
SMILES	ALDH1A1 inh	G9a block	Sfp inh	JMJD2E inh	miR-21 act	LMNA splice mod
NC(C(=O)O)c1cc(=O)[nH]o1 (stereo unspecified)	–	–	79.4µM	–	·	?
Cc1ccc(N2C(=O)NC(=O)/C(=C\c3cc(C)n(-c4ccc(C(=O)O)cc4)c3C)C2=O)cc1	·	?	–	·	–	·
Cc1c(Cl)cccc1N1C(=O)NC(=O)/C(=C\c2cc(C)n(-c3cccc(C(=O)O)c3C)c2C)C1=O	·	·	–	·	–	·
C[N+]1(C)C2CCC1CC(OC(=O)c1ccco1)C2 (stereo unspecified)	·	·	–	–	–	·
NC1CCCC[C@@H]1N (stereo partly specified)	·	·	–	·	·	·
N#Cc1ccc(CN2CC[C@@]3(CCCN(C(=O)Oc4ccccc4)C3)C2)cc1	–	–[12.7 µM]	–	·	·	·
CN1C(=O)/C(=C\c2ccc(N3CCCCCC3)cc2)C(=O)NC1=S	0.071µM	28µM	?	–	–	·
CCN1C(=O)C(=Cc2ccc(N3CCOCC3)o2)C(=O)N(CC)C1=S	·	·	–	–	–	·
COc1ccc(OC)c(C2C(C#N)=C(N)Oc3c2c(C)nn3-c2ccc(C)cc2)c1 (stereo unspecified)	?	25µM	–	–	–	–
c1cncc(C2Nc3cccc4cccc(c34)N2)c1	·	11.2µM!	?	5.01µM	–	·
CCc1ccc(N2C(=O)NC(=O)/C(=C\c3cc(C)n(-c4cc(C(=O)O)cc(C(=O)O)c4)c3C)C2=O)cc1	·	35.5µM	–	·	–	·
CCNCCC1(CC)C(=O)NC(=O)NC1=O	–[13.5 µM]	·	·	·	·	·
Cc1ccc(C2N(c3cc(C)on3)C(=O)C3CCCN32)cc1 (stereo unspecified)	–	35.5µM	–	–	–	–
O=C(O)Cc1ccccc1	–	–	–	·	·	·
Cc1cc(N2CCCCC2)ccc1C=C1C(=O)N(C)C(=S)N(C)C1=O	32µM	16µM	–	–	–	–
O=C(Nc1nnc(-c2ccco2)o1)c1cccc2ccccc12	–	–	–	–	–	?
Cc1ccc(C2CC(=O)C(C=NCCN3CCN(C(=O)Cc4ccccc4)CC3)=C(O)C2)cc1 (stereo unspecified)	–	?	–	–	–	–
COc1ccc2nc(NC(=O)c3nc(S(=O)(=O)Cc4cccc(C)c4)ncc3Cl)sc2c1	·	–	·	·	?	·
Cc1cc(C=C2C(=O)N(C)C(=O)N(C)C2=O)c(C)n1-c1ccccc1	?	7.94µM	–	–	–	–
CC1(C)CC(=O)C=C(NCCN2CCN(C(=O)Cc3ccc(Cl)cc3)CC2)C1	?	71µM	–	–	–	–
CCCCCCC(=O)N/N=C/c1c(O)n(CCCC)c(=S)[nH]c1=O	–	–	–	18µM	–	·
C[N+]1(C)[C@@H]2CC[C@H]1CC(OC(=O)[C@@H](CO)c1ccccc1)C2 (stereo partly specified)	–	7.94µM!	39.8µM!	–	–	?
O=C(Oc1ccccc1)N1CCC2(CCCN(C(c3ccccc3)c3ccccc3)C2)CC1	–	–[12.7 µM]	–	·	·	·
CNC(=S)N(C)CCc1cc2c(c(OC)c1C=C1C(=O)NC(=O)NC1=O)OCO2	?	79.4µM	?	?	–	·
Cc1ccc(N2C(=O)NC(=O)/C(=C\c3cc(C)n(-c4cc(C(=O)O)cc(C(=O)O)c4)c3C)C2=O)cc1	·	35.5µM	–	·	–	·
O=C(CCl)c1ccccc1	0.0794µM	·	·	·	·	·
O=C1NC(=S)NC(=O)C1C1CCCCC1	·	?	79.4µM	–	–	·
